# PubChem BioAssay (Tox21)
# Results filed as inconclusive are left out. A call without a number means that no potency is given here. The source made the active and inactive calls. The call rests on the fitted dose curve.
# Columns and labels:
# [1] = target: Acetylcholinesterase (Homo sapiens) (UniProt P22303); assay: Acetylcholinesterase (AChE) small molecule antagonists: colormetric cell-based qHTS assay (AID 1347395); details: SH-SY5Y cells AChE activity, colorimetric (Ellman); series mostly up to 115 µM; further: nearly all actives have a fitted effect of over 30% in size
# Summary of the method: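 After overnight attachment at 37 C, SH-SY5Y cells get 30 min compound exposure; detection cocktail (acetylthiocholine, DTNB) then incubates 90 min at 37 C, and absorbance reflects AChE-generated thiocholine.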
# [2] = target: Acetylcholinesterase (Homo sapiens) (UniProt P22303); assay: Acetylcholinesterase (AChE) small molecule antagonists: enzyme-based qHTS assay (AID 1347397); details: Potency: AChE enzyme activity inhibition; outcome: AChE enzyme activity inhibition; series mostly up to 115 µM; further: nearly all actives have a fitted effect of over 55% in size
# Summary of the method: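 Absorbance-based detection of thiocholine with DTNB served as the read-out. Recombinant human AChE was exposed to compound for 30 min at RT before a 10 min RT incubation with acetylthiocholine.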
# [3] = target: Acetylcholinesterase (Homo sapiens) (UniProt P22303); assay: Acetylcholinesterase (AChE) small molecule antagonists: fluorescence cell-based qHTS assay (AID 1347398); details: SH-SY5Y cells; Potency: AChE activity; outcome: AChE activity; series mostly up to 115 µM; further: nearly all actives have a fitted effect of over 50% in size; further: potency means the concentration at half of the fitted maximal effect
# Summary of the method: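 Fluorimetric cell-based assay: intact SH-SY5Y cells, 30 min compound preincubation at 37 C, acetylthiocholine substrate with thiol probe Thiolite Green, 40 min RT development, fluorescence 490/520 nm.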
# [4] = target: Acetylcholinesterase (Homo sapiens) (UniProt P22303); assay: Acetylcholinesterase (AChE) small molecule antagonists: enzyme-based qHTS assay with human liver microsomes (AID 1347399); details: Potency: qHTS inhibition; outcome: qHTS inhibition; series mostly up to 115 µM; further: nearly all actives have a fitted effect of over 60% in size
# Summary of the method: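 Recombinant human AChE (50 mU/mL in the enzyme mix) and human liver microsomes (0.25 mg/mL final) were preincubated with compound and NADPH (0.25 mg/mL final) for 30 min at 37 C. Acetylthiocholine/DTNB was then added; thiocholine was read colorimetrically after 10 min at room temperature.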
# Chain of Acetylcholinesterase (Homo sapiens) (P22303 whole entry, looked up): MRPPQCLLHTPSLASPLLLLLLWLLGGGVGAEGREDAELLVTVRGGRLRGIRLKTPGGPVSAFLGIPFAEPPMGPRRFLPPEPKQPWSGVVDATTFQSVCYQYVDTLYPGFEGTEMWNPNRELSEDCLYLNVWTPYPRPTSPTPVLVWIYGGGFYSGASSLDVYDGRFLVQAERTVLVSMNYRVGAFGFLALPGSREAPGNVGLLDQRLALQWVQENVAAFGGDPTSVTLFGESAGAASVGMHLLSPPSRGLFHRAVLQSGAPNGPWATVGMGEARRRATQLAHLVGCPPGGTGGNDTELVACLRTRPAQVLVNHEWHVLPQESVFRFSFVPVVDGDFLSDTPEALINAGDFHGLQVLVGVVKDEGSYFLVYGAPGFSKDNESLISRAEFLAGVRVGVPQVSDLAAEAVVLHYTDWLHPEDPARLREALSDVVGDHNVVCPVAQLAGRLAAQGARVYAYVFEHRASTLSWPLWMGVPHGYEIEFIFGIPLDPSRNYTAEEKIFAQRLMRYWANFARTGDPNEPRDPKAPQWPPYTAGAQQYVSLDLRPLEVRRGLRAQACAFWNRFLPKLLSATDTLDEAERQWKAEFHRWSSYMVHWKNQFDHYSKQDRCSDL
Compound,Potency [1],Potency [2],Potency [3],Potency [4]
CC(=O)CC(=O)OC(C)(C)C,inactive,inactive,inactive,inactive
CCCCOC(=O)CCCCC(=O)OCCCC,inactive,inactive,inactive,inactive
CCCCCCCCCC(C)=O,inactive,inactive,inactive,inactive
CCCC1CCC(=O)CC1,inactive,inactive,inactive,inactive
CCCCCCCC/C=C\CCCCCCCC(=O)N(CCO)CCO,inactive,inactive,19.9 µM (active),inactive
CC(=O)c1ccc2c(c1)CCCC2,inactive,inactive,inactive,inactive
O=C(O)c1cccnc1Nc1cccc(C(F)(F)F)c1,inactive,inactive,inactive,inactive
O=C(O)c1cccc(C(=O)O)c1C(=O)O,inactive,inactive,inactive,inactive
CCCCc1ccc2cccc(S(=O)(=O)O)c2c1,inactive,inactive,inactive,inactive
CC(C)Nc1ccc(NC(C)C)c2c1C(=O)c1ccccc1C2=O,inactive,inactive,inactive,inactive
O=C(C(=O)c1ccco1)c1ccco1,inactive,inactive,inactive,inactive
CN(C)CCOCCO,inactive,inactive,inactive,inactive
CCCCCCCCCCCC(=O)OCC,inactive,inactive,inactive,inactive
CC(=O)OC(C)(C)Cc1ccccc1,inactive,inactive,inactive,inactive
CC1=CC=C(C(C)C)CC1,inactive,inactive,inactive,inactive
Cc1cscn1,inactive,inactive,inactive,inactive
CC(C)CCC(=O)CCC(C)C,inactive,inactive,inactive,inactive

Compound,Potency [1],Potency [2],Potency [3],Potency [4]
Cc1cnc(NS(=O)(=O)c2ccc(N)cc2)nc1,inactive,inactive,inactive,inactive
CC1(C)CC(N)CC(C)(C)N1,inactive,inactive,inactive,inactive
CCOC(=O)C(=O)OCC,inactive,inactive,inactive,inactive
CC1(C)CC(O)CC(C)(C)N1[O],inactive,inactive,inactive,inactive
Cc1nc2ccccc2n1Cc1ccc(Cl)cc1,inactive,inactive,inactive,inactive
CC(C)CCCCCCOC(=O)CCCCC(=O)OCCCCCCC(C)C,inactive,inactive,inactive,inactive
CC(C)(O)c1ccc(CNC(=O)c2cccnc2Oc2ccc(F)cc2)cc1,inactive,inactive,inactive,inactive
CC1CCC(=O)C1=O (configuration not stated),inactive,inactive,inactive,inactive
CC(CC=O)CC(C)(C)C (configuration not stated),inactive,inactive,inactive,inactive
Cc1cc(C(C)(C)C)cc(C)c1CC1=NCCN1,inactive,inactive,inactive,inactive
CC1=CC(=O)CC(C)(C)C1=O,inactive,inactive,inactive,inactive
N[C@H](C(=O)O)[C@@H](O)c1ccc(O)c(O)c1,inactive,inactive,inactive,inactive
CCCCCCCC/C=C\CCCCCCCC(=O)OCCO,inactive,inactive,inactive,inactive
O=c1[nH]c(=O)n([C@H]2C[C@H](O)[C@@H](CO)O2)cc1I,inactive,inactive,inactive,inactive
CCCCCCCCC(=O)OCC(C)OC(=O)CCCCCCCC (configuration not stated),inactive,inactive,inactive,inactive
OC[C@H]1O[C@@H]2O[C@H]3[C@H](O)[C@@H](O)[C@@H](O[C@H]4[C@H](O)[C@@H](O)[C@@H](O[C@H]5[C@H](O)[C@@H](O)[C@@H](O[C@H]6[C@H](O)[C@@H](O)[C@@H](O[C@H]7[C@H](O)[C@@H](O)[C@@H](O[C@H]8[C@H](O)[C@@H](O)[C@@H](O[C@H]9[C@H](O)[C@@H](O)[C@@H](O[C@H]1[C@H](O)[C@H]2O)O[C@@H]9CO)O[C@@H]8CO)O[C@@H]7CO)O[C@@H]6CO)O[C@@H]5CO)O[C@@H]4CO)O[C@@H]3CO,inactive,inactive,inactive,inactive
